experiment: binders of probe aFST on microarray, primary screen, stem cell growth factor project, biochemical, small-molecule microarray, fluorescence 635/667 (AID 1086); conditions: higher = more signal;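 note: score merges 667 nm fluorescence with signal-to-noise of each printed compound spot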

Row | Structure (SMILES) | composite z-score
1 | O=C1c2ccccc2[C@](Cc2ccccc2I)(C(=O)O)[C@H](c2ccc(CO)cc2)N1Cc1ccccc1C(F)(F)F | -0.0423
2 | C=CCN1C(=O)[C@@]2(O[C@@H](CCO)[C@H]([Si](C)(C)c3ccc(OC)cc3)[C@H]2C)c2cc(NC(C)=O)ccc21 | 0.55
3 | O=C1O[C@@H](c2ccccc2)[C@@H](c2ccccc2)N2[C@@H](c3ccc(O)cc3)[C@]3(C(=O)Nc4ccccc43)[C@@H](C(=O)NC[C@H](O)c3ccccc3)[C@H]12 | -0.174
4 | C=C(CCCC)C(=O)CC[C@@H](OC(=O)c1ccccc1-c1ccccc1C(=O)O)c1ccc(CO)o1 | 0.137
5 | COCCOC(=O)N1C(=O)[C@@]2(c3cc(C#CCCO)ccc31)[C@H](c1ccc(O)cc1)N1[C@H](c3ccccc3)[C@H](c3ccccc3)OC(=O)[C@H]1[C@@H]2C(=O)N1CCCCCCC1 | 2
6 | O=C(NCC(O)CO)[C@]1(CCS(=O)(=O)c2ccccc2)N=C(c2ccc(OCCCO)cc2)O[C@@H]1c1ccccc1 (stereo partly drawn) | 1.08
7 | CC(C)NC(=O)[C@@H]1c2ccccc2C(=O)N(C2CCCCC2)[C@H]1c1ccc(CO)cc1 | 0.333
8 | CCOC(=O)C=Cc1cccc(OC)c1O | -0.722
9 | NC(=O)NCC#Cc1ccc2c(c1)[C@]1(C(=O)N2)[C@H](C(=O)NC[C@H](O)c2ccccc2)[C@H]2C(=O)O[C@H](c3ccccc3)[C@H](c3ccccc3)N2[C@@H]1c1ccccc1OCCO | 0.213
10 | CN1C(=O)C2C(C1=O)C1C=C(c3ccc(CO)cc3)C2C(C2CC2)N1Cc1cc2c(cc1Br)OCO2 (stereo not drawn) | 0.917
11 | O=C1OCCC/C=C\[C@H]2OC34C=CCN(Cn5nnc6ccccc65)C(=O)[C@H]3N(CCCO)C(=O)[C@@H]4C12 (stereo partly drawn) | -1.28
12 | CC(C)N1C(=O)c2ccccc2[C@](C)(C(=O)NC2CC2)[C@@H]1c1ccc(CO)cc1 | 0.048
13 | O=C1C2C=CC(C(O)CCc3ccccc3)N(Nc3ccccc3)C2C(=O)N1c1ccccc1 (stereo not drawn) | 1.15
14 | O=C1O[C@H](c2ccccc2)[C@H](c2ccccc2)N2[C@H]1[C@@H](C(=O)N1CCCCCCC1)[C@]1(C(=O)Nc3ccc(C#CC4=CCCCC4)cc31)[C@H]2c1ccc(O)cc1 | 3.41
15 | CC(C)OC(=O)C1=CCC(c2cccc(Cl)c2)O1 (stereo not drawn) | -0.332
16 | C=CCN1C(=O)[C@@]2(O[C@@H](CCO)[C@H]([Si](C)(C)c3ccc(OC)cc3)[C@H]2C)c2cc(N3C(=O)COc4ccccc43)ccc21 | 0.975
17 | C=CCC(OC(C)=O)[C@@H]1[C@@H](N(Cc2ccc(-c3ccccc3)cc2)C(=O)c2ccc(C)cc2)c2cc(OCCCO)ccc2N1C(=O)c1ccc2ccccc2n1 (stereo partly drawn) | 0.13
18 | COCCOC(=O)N1C(=O)[C@@]2(c3cc(C#CC4=CCCCC4)ccc31)[C@H](c1ccc(OCCO)cc1)N1[C@H](c3ccccc3)[C@H](c3ccccc3)OC(=O)[C@H]1[C@@H]2C(=O)Nc1nc2ccccc2s1 | 0.241
19 | O=[N+]([O-])c1ccc(C[n+]2ccc(CCCO)cc2)o1 | 0.181
20 | C=C(C)[C@@H]1CC=C(C(O)C2C=CC3C(=O)N(Cc4ccccc4)C(=O)C3N2n2cnnc2)CC1 (stereo partly drawn) | 0.325
21 | CCCNC(=O)[C@@]1(C)c2ccccc2C(=O)N(Cc2cc(F)cc(C(F)(F)F)c2)[C@H]1c1ccc(CO)cc1 | -0.282
22 | CO[C@H]1O[C@H](CO)[C@@H](OC(=O)Nc2cccc(F)c2)[C@H](OC(=O)Nc2ccccc2-c2ccccc2)[C@@H]1OC(=O)Nc1ccccc1-c1ccccc1 | 1.02
23 | CCOC(=O)N1C(c2ccc(OCCCO)cc2)=NC(C(=O)OC)N1C(=O)OCC (stereo not drawn) | 0.424
24 | COCCCNC(=O)[C@@]1(Cc2ccccc2I)c2ccccc2C(=O)N(Cc2ccccc2)[C@H]1c1ccc(CO)cc1 | -0.656
25 | COc1ccc(C#Cc2ccc3c(c2)[C@]2(C(=O)N3)[C@H](C(=O)N3CCN(c4ncccn4)CC3)[C@H]3C(=O)O[C@H](c4ccccc4)[C@H](c4ccccc4)N3[C@@H]2c2ccc(O)cc2)cc1 | 0.234
26 | CN(C)CCCC[C@@H]1NC(=O)[C@@H]2C[C@H](C(=O)NCc3ccc(F)cc3)[C@H](c3cccc(OCCO)c3)N2C1=O | 0.202
27 | O=C1O[C@@H](c2ccccc2)[C@@H](c2ccccc2)N2[C@@H](c3ccc(O)cc3)[C@]3(C(=O)Nc4ccc(C#CCCO)cc43)[C@@H](C(=O)O)[C@H]12 | 2.44
28 | CC(C)NC(=O)[C@@]1(c2ccc([N+](=O)[O-])cc2)CC(=O)N(C(C)C)[C@@H]1c1ccc(CO)cc1 | -1.08

— PubChem BioAssay
